Pf apPOL block: Pf-apPOL DNA polymerase inhibition. Recombinant Pf-apPOL, molecular beacon fluorescence, 1.5 h. inhibition, % at 10 µM. 210,000 compounds, 0.25% hits
mHTT CaM bind: mHTT-calmodulin interaction abrogation; AlphaScreen His-mHTT/GST-CaM binding, luminescence; inhibition, % at 15 µM; 190,000 compounds, 3.6% hits;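 further: 0% = both proteins with DMSO and 100% = one protein alone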
Target sequence (P42858 whole entry, looked up, stated change not applied): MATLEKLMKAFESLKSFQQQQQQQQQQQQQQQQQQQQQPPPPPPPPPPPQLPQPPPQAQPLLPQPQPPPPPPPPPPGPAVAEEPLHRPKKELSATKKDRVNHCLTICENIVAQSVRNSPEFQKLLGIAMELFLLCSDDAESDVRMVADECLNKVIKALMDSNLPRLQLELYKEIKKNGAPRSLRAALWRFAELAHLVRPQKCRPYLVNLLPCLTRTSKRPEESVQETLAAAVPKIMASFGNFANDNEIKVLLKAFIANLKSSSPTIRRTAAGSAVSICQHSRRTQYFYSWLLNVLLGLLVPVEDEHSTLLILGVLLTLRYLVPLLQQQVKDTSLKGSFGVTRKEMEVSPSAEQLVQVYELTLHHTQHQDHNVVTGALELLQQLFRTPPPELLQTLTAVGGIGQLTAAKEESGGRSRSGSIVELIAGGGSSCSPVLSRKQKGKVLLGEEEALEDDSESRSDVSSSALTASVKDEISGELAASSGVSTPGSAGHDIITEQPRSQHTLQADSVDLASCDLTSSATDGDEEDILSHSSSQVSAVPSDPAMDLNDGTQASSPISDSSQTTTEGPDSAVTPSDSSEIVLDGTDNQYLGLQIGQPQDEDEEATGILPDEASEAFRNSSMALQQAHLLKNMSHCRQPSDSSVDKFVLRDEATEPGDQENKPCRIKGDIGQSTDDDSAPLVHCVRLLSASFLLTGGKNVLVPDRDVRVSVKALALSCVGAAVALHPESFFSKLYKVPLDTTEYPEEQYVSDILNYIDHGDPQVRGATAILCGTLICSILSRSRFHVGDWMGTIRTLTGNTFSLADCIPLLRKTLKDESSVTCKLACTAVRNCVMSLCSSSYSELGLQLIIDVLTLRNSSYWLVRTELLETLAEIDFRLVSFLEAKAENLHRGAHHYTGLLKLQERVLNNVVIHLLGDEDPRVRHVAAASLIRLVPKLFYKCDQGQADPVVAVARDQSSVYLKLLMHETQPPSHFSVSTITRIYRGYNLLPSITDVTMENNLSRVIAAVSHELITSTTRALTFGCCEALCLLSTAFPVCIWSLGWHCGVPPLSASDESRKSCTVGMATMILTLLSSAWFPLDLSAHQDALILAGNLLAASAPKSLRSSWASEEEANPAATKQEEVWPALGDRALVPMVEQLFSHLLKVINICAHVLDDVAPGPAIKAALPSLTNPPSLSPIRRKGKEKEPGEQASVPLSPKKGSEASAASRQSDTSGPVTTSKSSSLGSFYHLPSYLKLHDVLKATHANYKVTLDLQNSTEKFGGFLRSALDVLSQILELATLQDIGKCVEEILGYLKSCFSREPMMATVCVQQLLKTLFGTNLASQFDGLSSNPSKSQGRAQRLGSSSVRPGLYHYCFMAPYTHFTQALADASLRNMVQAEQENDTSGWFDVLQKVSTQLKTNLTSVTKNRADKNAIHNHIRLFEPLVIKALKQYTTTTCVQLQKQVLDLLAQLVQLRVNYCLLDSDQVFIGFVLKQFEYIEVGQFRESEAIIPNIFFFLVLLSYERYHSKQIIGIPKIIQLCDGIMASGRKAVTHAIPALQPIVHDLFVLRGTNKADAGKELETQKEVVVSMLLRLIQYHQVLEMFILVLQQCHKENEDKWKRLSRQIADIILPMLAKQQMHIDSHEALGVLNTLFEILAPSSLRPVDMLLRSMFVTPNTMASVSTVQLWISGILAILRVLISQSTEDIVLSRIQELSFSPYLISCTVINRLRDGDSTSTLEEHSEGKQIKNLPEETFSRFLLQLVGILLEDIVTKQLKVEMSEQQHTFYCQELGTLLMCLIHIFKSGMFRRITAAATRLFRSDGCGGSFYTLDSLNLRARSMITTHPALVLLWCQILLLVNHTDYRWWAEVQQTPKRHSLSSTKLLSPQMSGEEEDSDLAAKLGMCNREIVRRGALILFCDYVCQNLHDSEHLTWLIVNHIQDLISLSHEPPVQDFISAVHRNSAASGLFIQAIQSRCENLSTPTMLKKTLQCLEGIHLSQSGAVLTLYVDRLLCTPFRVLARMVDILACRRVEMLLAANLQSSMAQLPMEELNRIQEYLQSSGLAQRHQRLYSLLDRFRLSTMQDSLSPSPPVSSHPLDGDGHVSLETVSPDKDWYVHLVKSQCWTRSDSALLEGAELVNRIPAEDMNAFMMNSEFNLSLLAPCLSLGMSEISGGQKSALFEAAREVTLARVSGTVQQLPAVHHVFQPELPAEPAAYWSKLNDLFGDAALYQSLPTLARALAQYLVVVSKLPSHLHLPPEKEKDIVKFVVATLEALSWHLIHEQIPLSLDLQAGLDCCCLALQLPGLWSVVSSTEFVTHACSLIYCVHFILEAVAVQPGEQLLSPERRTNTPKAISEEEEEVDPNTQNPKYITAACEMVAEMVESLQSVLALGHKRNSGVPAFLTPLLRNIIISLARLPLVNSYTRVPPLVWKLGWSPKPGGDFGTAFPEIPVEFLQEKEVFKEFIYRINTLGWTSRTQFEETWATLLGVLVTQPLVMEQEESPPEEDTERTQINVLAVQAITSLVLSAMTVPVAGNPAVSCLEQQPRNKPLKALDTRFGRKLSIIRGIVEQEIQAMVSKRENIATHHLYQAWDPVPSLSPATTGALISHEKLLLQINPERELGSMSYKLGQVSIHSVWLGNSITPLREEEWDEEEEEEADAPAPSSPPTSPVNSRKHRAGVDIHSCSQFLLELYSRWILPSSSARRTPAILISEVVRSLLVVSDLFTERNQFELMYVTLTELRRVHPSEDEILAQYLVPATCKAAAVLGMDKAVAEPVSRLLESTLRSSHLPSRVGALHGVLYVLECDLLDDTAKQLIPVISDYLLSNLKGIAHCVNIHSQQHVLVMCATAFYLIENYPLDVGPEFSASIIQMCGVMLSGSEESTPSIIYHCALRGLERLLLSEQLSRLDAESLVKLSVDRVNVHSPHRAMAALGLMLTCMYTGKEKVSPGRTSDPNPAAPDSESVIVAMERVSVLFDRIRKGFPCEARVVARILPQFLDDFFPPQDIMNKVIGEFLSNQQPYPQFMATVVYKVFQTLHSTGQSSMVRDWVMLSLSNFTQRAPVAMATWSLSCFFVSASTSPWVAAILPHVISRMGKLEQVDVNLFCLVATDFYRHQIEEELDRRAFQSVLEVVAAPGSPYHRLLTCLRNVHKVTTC
An asterisk follows results filed as active. Shown is part of a subset that was picked to be rich in hits. No stated cut-off is given here; in the data, active means inhibition above about 50%; inactive means the rest.

How did Cc1cc2cc(CNC(=O)Cc3ccc(F)cc3)ccc2n1C do in these assays?
Pf apPOL block: -26; mHTT CaM bind: 56*

Results for CCn1ccc2sc(C)c(C(=O)N3CCN(c4ccccc4)CC3)c2c1=O ?
Pf apPOL block: -7; mHTT CaM bind: 59*

Results for OC[C@@H]1[C@@H](c2ccccc2)C(c2ccc(F)cc2)=NN1c1ccccc1 ?
Pf apPOL block: -6; mHTT CaM bind: 67*

What do the screens show for `Cc1ccc([C@H]2C[C@@H](O)[C@H](n3cc(COC(=O)c4ccccc4)nn3)CN2Cc2cccs2)cc1`?
Pf apPOL block: 2; mHTT CaM bind: 1

How did Cc1cccc2sc(N(CC3CCCO3)C(=O)Cc3ccc(S(C)(=O)=O)cc3)nc12 (centres undefined) do in these assays?
Pf apPOL block: -2; mHTT CaM bind: 7

What do the screens show for `COc1cccc(CNC(=O)C2(C)CCCN(C(=O)CSc3ccccc3)C2)c1` (centres undefined)?
Pf apPOL block: 5; mHTT CaM bind: 7

What do the screens show for `CCOc1cc(-c2cc(OC)c(OC)c(OC)c2)cc(=O)c2c(C)oc(C)c12`?
Pf apPOL block: 2; mHTT CaM bind: 37

Results for O=[N+]([O-])c1ccc(-c2csc(Nc3ccc4c(c3)OCO4)n2)cc1 ?
Pf apPOL block: 1; mHTT CaM bind: 55*

How did c1csc(-c2cc3ccccc3[nH]2)c1 do in these assays?
Pf apPOL block: 11

What do the screens show for `COc1ccc(OC)c(NC(=O)c2c(NCc3ccncc3)sc3c2CCC(C)C3)c1` (centres undefined)?
Pf apPOL block: -18; mHTT CaM bind: 72*

What do the screens show for `O=C(c1ccc(Cl)cc1)c1cn[nH]c1-c1ccccc1O`?
Pf apPOL block: 1; mHTT CaM bind: 95*

What do the screens show for `Cc1ccc(NC(=O)C2CCc3nc(N4CCN(C(=O)C(C)C)CC4)sc3C2)cc1` (centres undefined)?
Pf apPOL block: -6; mHTT CaM bind: 0

Results for COc1ccc(C)cc1NC(=O)c1cc(S(=O)(=O)NCCc2ccccc2)ccc1F ?
Pf apPOL block: -4; mHTT CaM bind: 64*

Results for COc1ccccc1-n1ccn2cc(-c3cccc(Cl)c3)nc2c1=O ?
Pf apPOL block: -11; mHTT CaM bind: -4

What do the screens show for `O=c1[nH]c2ccccc2n1CCCSc1cccs1`?
Pf apPOL block: -1; mHTT CaM bind: 5

What do the screens show for `O=C(NCCc1cccs1)C1CCc2sc(C(=O)N3CCCC3)cc2C1` (centres undefined)?
Pf apPOL block: -2; mHTT CaM bind: 11

What do the screens show for `O=C(c1ccc(Cl)c(Cl)c1)N1CCC(=O)N([C@H](COCc2cccc(C(F)(F)F)c2)Cc2ccccc2)CC1`?
Pf apPOL block: -4; mHTT CaM bind: 100*

Results for CC(NC(=O)CC1CCN(S(=O)(=O)c2cccs2)CC1)c1ccccc1 (centres undefined) ?
Pf apPOL block: -4; mHTT CaM bind: -4

How did Cc1cccc(C2NC(=O)c3c(sc(C)c3C)N2)c1O (centres undefined) do in these assays?
Pf apPOL block: 0; mHTT CaM bind: 33

How did COC(=O)C(C)Sc1nc2c(c(=O)n1-c1ccc(OC(F)(F)F)cc1)SCC2 (centres undefined) do in these assays?
Pf apPOL block: -4; mHTT CaM bind: 7

What do the screens show for `O=C(Cc1cccs1)NC1CCCC(OC(=O)Nc2ccc(F)cc2)C1` (centres undefined)?
Pf apPOL block: -3; mHTT CaM bind: -7

How did Cc1ccc(C)c(NC(=O)CSc2cccc3cccnc23)c1 do in these assays?
Pf apPOL block: -2; mHTT CaM bind: 10

Results for COc1ccc(CNC(=O)C2(C)CCCN(S(=O)(=O)c3ccc(F)cc3)C2)cc1 (centres undefined) ?
Pf apPOL block: -1; mHTT CaM bind: -1

What do the screens show for `O=C(Nc1c2c(nn1-c1ccc(Cl)cc1)CS(=O)(=O)C2)c1ccccc1Cl`?
Pf apPOL block: -1; mHTT CaM bind: 11

How did CCC1(CC)OC(c2cccn2-c2ccc([N+](=O)[O-])cc2)Nc2ccccc21 (centres undefined) do in these assays?
Pf apPOL block: -7; mHTT CaM bind: 19

How did CC1=C(C(=O)Nc2cccc(C(F)(F)F)c2)C(c2cccc([N+](=O)[O-])c2)C2=C(CCCC2=O)N1 (centres undefined) do in these assays?
Pf apPOL block: -7; mHTT CaM bind: 52*

Results for O=C1c2[nH]nc(-c3ccccc3)c2C(c2ccccc2[N+](=O)[O-])N1c1ccccc1 (centres undefined) ?
Pf apPOL block: -1; mHTT CaM bind: 59*

Results for NCCN1C(=O)S/C(=C\c2ccc(F)c(Oc3ccccc3)c2)C1=O ?
Pf apPOL block: -14; mHTT CaM bind: 71*

Results for Cc1nc2c(C(=O)NCc3ccccc3Cl)c[nH]n2c(=O)c1Cc1ccccc1F ?
Pf apPOL block: -10; mHTT CaM bind: 31

Assay outcomes from PubChem BioAssay.
